{
  "source": "PubChem BioAssay AID463173",
  "about": "(ICCB-Longwood Screening Facility, Harvard Medical School, 2010)",
  "note": "In all, about 52,000 compounds went through this assay and about 4,300 (8.3%) were called active. Shown is part of a subset that was picked to be rich in actives. Values without a mark were called inactive. No stated cut-off is given here; in the data, active means survival mostly below about 52% (no sharp cut-off); inactive means mostly above about 56%.",
  "data": [
    {"test_system": "DeltatarO mutant", "assay": "S. aureus survival, RN4220 and DeltatarO strains – OD600, teichoic acid synthesis inhibitors, primary screen (AID 463173)", "settings": "S. aureus RN4220 wild type/DeltatarO growth, OD600, 18 h, stronger effect = lower value, screened at 18.75 µg/mL (by protocol)", "values": [
      {"molecule": "O=C(NCCC1=CCCCC1)C1CCN(C(=O)N2CCOc3ccccc32)CC1", "survival": "72%"},
      {"molecule": "Cc1ccc(/C=C/c2onc(C)c2S(=O)(=O)N2CCC(C(=O)N3CCN(c4cc(C)ccc4C)CC3)CC2)cc1", "survival": "87%"},
      {"molecule": "CCOC(=O)c1c(C)[nH]c(C)c1S(=O)(=O)NCC(=O)N1CCN(c2ccccc2OC)CC1", "survival": "102%"},
      {"molecule": "Cc1ccc(N2CCN(c3nc4ccc(C(=O)c5ccccc5)cc4n4cnnc34)CC2)c(C)c1", "survival": "82%"},
      {"molecule": "CCOc1ccc(CN2CCc3nc(N4CCN(c5ccccn5)CC4)ncc3C2)cc1OC", "survival": "120%"},
      {"molecule": "COc1ccc(-c2[nH]c(-c3ccc(F)cc3)nc2SCC(=O)Nc2ccc(OC)c(OC)c2)cc1", "survival": "53%"},
      {"molecule": "CCc1cccc(NC(=O)c2nnn(Cc3ccc(SC)cc3)c2N)c1", "survival": "59%"},
      {"molecule": "CN(C)c1ccc(/C=C(/NC(=O)c2ccccc2)C(N)=O)cc1", "survival": "86%"},
      {"molecule": "O=C(COc1ccccc1Cl)Nc1ccc2oc(-c3ccccc3F)nc2c1", "survival": "67% (active)"},
      {"molecule": "Cc1nc2cccnc2n1-c1cccc(C(=O)NCCN(C)C)c1", "survival": "74%"},
      {"molecule": "CCCCSc1nnc2[nH]c(=O)cc(C)n12", "survival": "99%"},
      {"molecule": "Cc1ccc(NC(=O)c2ccco2)nc1", "survival": "108%"},
      {"molecule": "CCn1nc(C)c2c(-c3ccccc3)cc(=O)n(C(C)C(=O)NCCc3ccc(OC)c(OC)c3)c21", "note": "(stereo not given)", "survival": "92%"},
      {"molecule": "Cc1cccc(/C=C(\\C#N)c2nc3ccccc3c(=O)[nH]2)c1", "survival": "91%"},
      {"molecule": "O=C(NCc1ccccc1)c1ccc2oc(=O)n(Cc3ccccc3)c2c1", "survival": "72%"},
      {"molecule": "Cc1nn(C)c2c1c(C(F)(F)F)cc(=O)n2C(C)C(=O)N1CCN(c2ccccc2)CC1", "note": "(stereo not given)", "survival": "86%"},
      {"molecule": "CSc1ncc(C(=O)Nc2ccc(F)cc2F)c(-c2ccccc2)n1", "survival": "71%"},
      {"molecule": "COc1ccc(CNC(=O)C(OC(=O)c2ccc(Cl)nc2)c2ccccn2)cc1", "note": "(stereo not given)", "survival": "104%"},
      {"molecule": "CC1=C(C(=O)Nc2cccc(C)c2C)C2(CCCCC2)OC1=O", "survival": "89%"},
      {"molecule": "O=C(COCc1cc(-c2cccs2)on1)N1CCN(c2ccccc2)CC1", "survival": "72%"},
      {"molecule": "CCC1CCCCN1C(=O)CSc1nc(-c2ccc(OC)cc2)cc(C(F)(F)F)n1", "note": "(stereo not given)", "survival": "1% (active)"},
      {"molecule": "C=CCn1c(C(C)NC(=O)c2ccccc2Cl)n[nH]c1=S", "note": "(stereo not given)", "survival": "76%"},
      {"molecule": "O=C(/C=C/c1ccccc1)N1CCN(Cc2cc(=O)n3nc(-c4ccccc4)sc3n2)CC1", "survival": "90%"},
      {"molecule": "O=C(CCS(=O)(=O)c1nc(-c2cccs2)cc(C(F)(F)F)n1)Nc1ccc(F)c(Cl)c1", "survival": "67%"},
      {"molecule": "CCc1cc(C(=O)NCc2ccc(F)cc2)no1", "survival": "53%"},
      {"molecule": "COCCNc1c(-c2ccccc2)nc2cc(C)ccn12", "survival": "69%"},
      {"molecule": "COc1ccc(-c2cc(C(=O)N3CCCCC3C)no2)cc1OC", "note": "(stereo not given)", "survival": "58% (active)"},
      {"molecule": "COc1cccc(-c2cc(C(F)(F)F)n3nc(C)c(-c4ccccc4)c3n2)c1", "survival": "79%"},
      {"molecule": "O=C(NCCCN1CCN(c2ccc(F)cc2)CC1)c1cnn(-c2ccc(F)cc2)c1-n1cccc1", "survival": "70%"},
      {"molecule": "COc1cc(-c2nc3cccc(C)n3c2Nc2ccc3c(c2)OCCO3)ccc1O", "survival": "76%"},
      {"molecule": "CCCc1nn2c(=O)cc(COC(=O)c3cccc(NC(=O)COc4ccc(F)cc4)c3)nc2s1", "survival": "99%"},
      {"molecule": "CCOc1ccc(S(=O)(=O)n2nc(C)c(S(=O)(=O)N3CCCCCC3)c2C)cc1", "survival": "115%"},
      {"molecule": "CN(C)C=NC(=O)c1cc2c(n(-c3ccccc3)c1=O)CC(C)(C)CC2=O", "survival": "46%"},
      {"molecule": "CCCCOc1ccc(C2=NC(c3ccncc3)=Nc3ccc(OCC)cc3N2)cc1", "survival": "75%"},
      {"molecule": "Nc1ccc(N2CCOCC2)c(N)c1", "survival": "74%"},
      {"molecule": "Cc1ccc(-c2nnc(SC(C)C)n2-c2ccccc2)cc1", "survival": "100%"},
      {"molecule": "Cn1c(-n2cccc2)c(-c2c(-c3ccc(F)cc3)[nH]c3c2c(=O)[nH]c(=O)n3C)c(=O)[nH]c1=O", "survival": "55%"},
      {"molecule": "CC(C)c1ccc(OCC(O)CN2CCN(c3ccc(F)cc3)CC2)cc1", "note": "(stereo not given)", "survival": "56%"},
      {"molecule": "Nc1ncc(Cc2ccccc2)s1", "survival": "75%"},
      {"molecule": "Cc1cccc(N(CC(=O)NCCSCc2cccc(Cl)c2)S(=O)(=O)c2ccccc2)c1C", "survival": "57%"},
      {"molecule": "Cc1cccc(Cc2c(C)nc3c(-c4ccccc4)c(C)[nH]n3c2=O)c1", "survival": "16% (active)"},
      {"molecule": "Cc1nn(C)c2c1c(-c1ccccc1)cc(=O)n2Cc1ccccc1Cl", "survival": "88%"},
      {"molecule": "O=C(COc1ccc(Cl)cc1Cl)Nc1ccc(C(=O)OC2CCCCC2)cc1", "survival": "57%"},
      {"molecule": "COc1ccc(Nc2oc(/C=C/c3cccc(OC)c3)nc2C#N)cc1", "survival": "100%"},
      {"molecule": "CCCCNc1nc2c(c(=O)n(C)c(=O)n2C)n1CC(O)COc1ccccc1C", "note": "(stereo not given)", "survival": "42% (active)"},
      {"molecule": "COc1cccc(-c2nc(CS(=O)(=O)CC(=O)NCCc3ccc(Cl)cc3)c(C)o2)c1", "survival": "63%"},
      {"molecule": "COc1ccc(CCNC(=O)c2cc3c(=O)n(C)c4ccccc4c3s2)cc1OC", "survival": "65%"},
      {"molecule": "CCc1ccc(C2c3c(-c4ccccc4O)n[nH]c3C(=O)N2Cc2cccnc2)cc1", "note": "(stereo not given)", "survival": "34% (active)"},
      {"molecule": "Cc1cc(C)nc(SCC(=O)Nc2ccc(N3CCOCC3)cc2)n1", "survival": "82%"},
      {"molecule": "Cc1cccc(NC(=O)C2CCN(S(=O)(=O)c3cccc4nsnc34)CC2)c1", "survival": "84%"},
      {"molecule": "O=C(Nc1cccc(-c2nc3ccccc3o2)c1)c1ccc(-c2ccc(Br)cc2)o1", "survival": "39% (active)"},
      {"molecule": "COCCN(Cc1cc2cc3c(cc2nc1Cl)OCO3)C(=O)Nc1ccccc1OC", "survival": "92%"},
      {"molecule": "CCc1c(C)sc2c1CCN(Cc1ccccc1F)C2c1ccccc1", "note": "(stereo not given)", "survival": "102%"},
      {"molecule": "COc1ccc(NC(=O)CSc2nnc(-c3cccs3)o2)cc1", "survival": "54%"},
      {"molecule": "O=C(CSc1oc(-c2ccc(F)cc2)nc1S(=O)(=O)c1ccc(Br)cc1)NC1CCCCC1", "survival": "64%"},
      {"molecule": "Cc1ccc2nc(COc3cccc(NC(=O)c4ccccc4Cl)c3)cc(=O)n2c1", "survival": "75%"},
      {"molecule": "Cc1cccc(CNC(=O)c2sc3ncnc(N(C)C4CCCCC4)c3c2C)c1", "survival": "46% (active)"},
      {"molecule": "Cc1n[nH]c(C)c1S(=O)(=O)N(CC(=O)Nc1ccc(C(F)(F)F)cc1)c1ccc(C(C)C)cc1", "survival": "46% (active)"},
      {"molecule": "CCc1ccc(CN(Cc2ccco2)C(=O)COc2ccc(Cl)c(C)c2)cc1", "survival": "38% (active)"},
      {"molecule": "Cc1ccc(NC(=O)CSc2nnc(-c3cc4occc4n3C)n2-c2ccccc2C)c(C)c1", "survival": "88%"}
    ]}
  ]
}
